# Measured values reported in PubChem BioAssay.
# Unmarked numbers belong to inactive results. For some of these results: Results with a measured potency or affinity are listed apart. The source made the active and inactive calls. Unless noted, no rule for the calls is given here.
# Key:
# [1] = antimalarial activity against Dd2 strain (AID 2302;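 active = growth inhibition above 50% at the single 2 µM test dose, taken to imply half-maximal potency below 2 µM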;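 also: 0% = DMSO untreated growth and 100% = chloroquine plus artemisinin killed control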); conditions: P. falciparum Dd2 in RBCs, LDH growth readout, 72 h; at 2 µM; stronger effect = higher value
# [2] = human hepatoma cell viability loss – ATP luminescence, cytotoxicity control for P. falciparum antimalarial project, primary screen (AID 2303;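 active = inhibition above 50%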;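 also: 0% = DMSO wells and 100% = digitonin-killed cells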); conditions: HepG2 viability, 24-48 h, at 10 µM, stronger effect = higher value
# [3] = molecular target: L-lactate dehydrogenase (Plasmodium falciparum (isolate CDC / Honduras)) (UniProt Q27743); assay: PfLDH activity inhibition – cell lysate, 3D7 strain, counter-screen for P. falciparum growth inhibition project (AID 2304);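 also: 0% = vehicle and 100% = reference inhibitor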; conditions: P. falciparum 3D7 crude extract, LDH APAD/NBT absorbance; at 2 µM; stronger effect = higher value
# L-lactate dehydrogenase (Plasmodium falciparum (isolate CDC / Honduras)), sequence (Q27743 whole entry, looked up): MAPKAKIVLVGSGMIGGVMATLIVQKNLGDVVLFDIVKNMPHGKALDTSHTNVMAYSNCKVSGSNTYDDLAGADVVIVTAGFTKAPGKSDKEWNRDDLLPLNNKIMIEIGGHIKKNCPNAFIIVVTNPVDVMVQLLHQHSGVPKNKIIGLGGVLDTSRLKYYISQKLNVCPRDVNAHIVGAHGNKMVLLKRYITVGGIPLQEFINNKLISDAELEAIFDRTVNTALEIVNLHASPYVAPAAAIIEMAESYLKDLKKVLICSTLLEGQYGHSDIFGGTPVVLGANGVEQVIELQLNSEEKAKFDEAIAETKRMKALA
# [4] = inhibition of 3D7 malaria parasite growth – strain 3D7 (AID 2306);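 also: 0% = DMSO wells and 100% = chloroquine plus artemisinin control wells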; conditions: P. falciparum 3D7 erythrocytic growth, LDH absorbance, 72 h; at 2 µM; stronger effect = higher value
# [5] = molecular target: Calcium-dependent protein kinase 1 (Plasmodium falciparum (isolate 3D7)) (UniProt P62344); assay: PfCDPK1 kinase inhibitors, biochemical, TCAMS library (AID 1159585; cut-off not given, nearly all actives have IC50 up to about 0.98 µM;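 also: inhibitors leave more ATP so luminescence rises with inhibition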); conditions: recombinant PfCDPK1, Kinase-Glo ATP depletion luminescence
# Calcium-dependent protein kinase 1 (Plasmodium falciparum (isolate 3D7)), sequence (P62344 whole entry, looked up): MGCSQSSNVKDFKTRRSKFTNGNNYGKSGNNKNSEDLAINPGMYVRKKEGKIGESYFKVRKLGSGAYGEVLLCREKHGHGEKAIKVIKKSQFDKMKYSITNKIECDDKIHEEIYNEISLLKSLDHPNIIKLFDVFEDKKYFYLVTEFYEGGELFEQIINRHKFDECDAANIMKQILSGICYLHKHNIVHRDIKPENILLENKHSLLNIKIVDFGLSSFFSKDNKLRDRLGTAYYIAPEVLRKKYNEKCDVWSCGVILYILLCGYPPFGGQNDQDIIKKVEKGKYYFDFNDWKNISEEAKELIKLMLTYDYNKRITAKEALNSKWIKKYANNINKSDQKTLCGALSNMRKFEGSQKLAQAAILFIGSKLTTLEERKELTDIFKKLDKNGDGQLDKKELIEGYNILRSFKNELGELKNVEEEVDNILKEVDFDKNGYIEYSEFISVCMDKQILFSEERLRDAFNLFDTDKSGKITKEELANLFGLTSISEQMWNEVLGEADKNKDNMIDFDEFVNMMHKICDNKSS
# [6] = molecular target: Plasmodium falciparum protein kinase 6 (PK6, PF3D7_1337100) (UniProt Q8IDW1); assay: PfPK6 kinase inhibitors, biochemical, TCAMS library (AID 1159586); conditions: recombinant PfPK6, Kinase-Glo ATP depletion luminescence
# Plasmodium falciparum protein kinase 6 (PK6, PF3D7_1337100), sequence (Q8IDW1 1-305): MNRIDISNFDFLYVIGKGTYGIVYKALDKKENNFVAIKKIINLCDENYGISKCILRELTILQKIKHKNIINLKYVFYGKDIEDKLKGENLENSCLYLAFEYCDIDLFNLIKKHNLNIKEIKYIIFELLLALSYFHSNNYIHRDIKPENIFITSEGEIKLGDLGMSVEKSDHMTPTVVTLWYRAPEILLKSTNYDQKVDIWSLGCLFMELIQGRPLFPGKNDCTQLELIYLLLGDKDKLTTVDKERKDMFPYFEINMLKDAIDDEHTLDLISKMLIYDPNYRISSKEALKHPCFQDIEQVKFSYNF
# [7] = molecular target: Protein kinase 7 (PK7), Plasmodium falciparum 3D7 (PF3D7_0213400) (UniProt Q7YTF7); assay: inhibition of Plasmodium PK7 catalytic activity – biochemical, TCAMS antimalarial set, Kinase-Glo luminescence (AID 1159587); conditions: recombinant PfPK7, Kinase-Glo ATP depletion luminescence
# Protein kinase 7 (PK7), Plasmodium falciparum 3D7 (PF3D7_0213400), sequence (Q7YTF7 1-343): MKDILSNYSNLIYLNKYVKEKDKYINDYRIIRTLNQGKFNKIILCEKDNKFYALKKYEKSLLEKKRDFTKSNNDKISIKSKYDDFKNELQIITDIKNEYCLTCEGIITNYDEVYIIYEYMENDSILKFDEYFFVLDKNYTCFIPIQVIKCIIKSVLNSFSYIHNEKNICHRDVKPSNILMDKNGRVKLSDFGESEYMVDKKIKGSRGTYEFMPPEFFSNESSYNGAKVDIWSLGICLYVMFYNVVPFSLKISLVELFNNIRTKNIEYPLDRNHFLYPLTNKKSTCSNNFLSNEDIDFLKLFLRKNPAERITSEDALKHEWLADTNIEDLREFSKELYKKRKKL
# [8] = molecular target: Calcium-dependent protein kinase 4 (Plasmodium falciparum (isolate 3D7)) (UniProt Q8IBS5); assay: PfCDPK4 kinase inhibitors, biochemical, TCAMS library (AID 1159588; cut-off not given, nearly all actives have IC50 up to about 0.91 µM); conditions: recombinant PfCDPK4, Kinase-Glo ATP depletion luminescence
# Calcium-dependent protein kinase 4 (Plasmodium falciparum (isolate 3D7)), sequence (Q8IBS5 whole entry, looked up): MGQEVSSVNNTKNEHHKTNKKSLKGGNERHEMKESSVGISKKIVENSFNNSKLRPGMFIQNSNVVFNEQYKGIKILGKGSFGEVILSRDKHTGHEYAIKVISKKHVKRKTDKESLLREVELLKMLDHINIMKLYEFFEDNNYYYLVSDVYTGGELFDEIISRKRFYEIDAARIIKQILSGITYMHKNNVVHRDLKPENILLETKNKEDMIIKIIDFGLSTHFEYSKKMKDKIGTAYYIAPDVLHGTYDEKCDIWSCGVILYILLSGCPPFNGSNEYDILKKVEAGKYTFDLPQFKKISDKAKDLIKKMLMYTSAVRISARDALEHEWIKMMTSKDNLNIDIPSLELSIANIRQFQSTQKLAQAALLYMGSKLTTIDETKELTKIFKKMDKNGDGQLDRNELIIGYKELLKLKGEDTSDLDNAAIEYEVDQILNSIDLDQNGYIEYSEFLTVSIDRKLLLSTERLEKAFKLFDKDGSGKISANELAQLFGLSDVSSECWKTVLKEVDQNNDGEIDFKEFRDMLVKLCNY
Structure (SMILES),growth inhibition [1],inhibition [2],inhibition [3] [%],growth inhibition [4],outcome [5],outcome [6],outcome [7],outcome [8]
CC(C)(C)c1cc2cc(Nc3ccnc4cc(-c5nccs5)ccc34)ccc2[nH]1,97% (active),5%,-1,101% (active),inactive,inactive,inactive,inactive
CCc1c(C(=O)NC2CCC(N3CCC(c4ccccc4OC)CC3)CC2)[nH]c2ccc(Br)cc12 (stereo not given),98% (active),85% (active),-1,101% (active),inactive,inactive,inactive,inactive
Cc1cc(C(=O)Nc2ccc3c(c2)CCN3C2CCN(Cc3ccc(O)cc3)C2)no1 (stereo not given),86% (active),3%,-1,95% (active),inactive,inactive,inactive,inactive
NCC1CCCN1Cc1ccc(-c2ccc(-c3nc4ccc(C(F)(F)F)cc4[nH]3)cc2)cc1 (stereo not given),98% (active),35%,3,101% (active),inactive,inactive,inactive,inactive
C=CCOC(=O)N1CCC(CNCc2ccc(-c3ccc(-c4nc5ccccc5[nH]4)s3)cc2)C1 (stereo not given),76% (active),29%,-2,101% (active),inactive,inactive,inactive,inactive
CCOc1c(CNCCCNc2cc(=O)c3ccccc3[nH]2)cc(Br)cc1OC,18%,10%,-9,80% (active),inactive,inactive,inactive,inactive
O=C(Nc1ccccc1Br)c1cn(-c2ccccc2)nc1-c1cccc([N+](=O)[O-])c1,36%,7%,-5,92% (active),inactive,inactive,inactive,inactive
Cc1cc(-c2cccc(CNCCc3ccc(Cl)cc3)c2)cnc1N,3%,19%,0,90% (active),inactive,inactive,inactive,inactive
Cc1cnc(Nc2ccccc2)nc1N[C@@H](CCCN)C(=O)Nc1ccccc1,0%,-2%,-1,101% (active),inactive,inactive,inactive,inactive
C=C1N(C)c2cc([N+](=O)[O-])c(N)cc2C1(C)C,83% (active),22%,-2,98% (active),inactive,inactive,inactive,inactive
NC(N)=Nc1nc(-c2ccc(N=C(N)N3CCC[C@H]3CN3CCCC3)cc2)cs1,66% (active),6%,1,82% (active),inactive,inactive,inactive,inactive
O=C(Nc1ccc(Oc2ccccc2)cc1)N(Cc1ccc(-c2cccc(CN3CCNCC3)c2)cc1)C1CCN(Cc2ccccc2)CC1,53% (active),10%,-1,93% (active),inactive,inactive,inactive,inactive
COc1ccc(C2CC(c3cccs3)=NN2C(=O)COc2cccc3c2CCCC3O)cc1OC (stereo not given),62% (active),5%,3,93% (active),inactive,inactive,inactive,inactive
O=S(=O)(c1ccc(OCc2ccc(Cl)cc2)cc1)c1cc2c(c(-c3ccc(F)cc3)c1)CCN(CC1CC1)CC2,14%,-5%,-5,84% (active),inactive,inactive,inactive,inactive
CCCCCCCN1CC[C@@H](C[C@H](N)Cc2ccnc3ccc(OC)cc23)[C@@H](CC)C1,51% (active),33%,-2,91% (active),inactive,inactive,inactive,inactive
O=C(C1COc2ccccc2O1)N(CCCn1ccnc1)Cc1csc(-c2ccc(CNCc3ccccc3)cc2)n1 (stereo not given),18%,15%,-1,100% (active),inactive,inactive,inactive,inactive
CCOC(=O)c1cncc(/C=C/c2cc(C)cnc2N)c1,3%,4%,-4,86% (active),inactive,inactive,inactive,inactive
c1ccc(CN2CCC(NCc3cccc(-c4cncc5ccccc45)c3)CC2)cc1,11%,29%,3,92% (active),inactive,inactive,inactive,inactive
O=C(Nc1ccc(CN2CCOCC2)cc1)c1ccc(-c2ccc(Cl)cc2)o1,11%,22%,-6,98% (active),inactive,inactive,inactive,inactive
COc1ccc(OCCCN2CCCCC2)cc1S(=O)(=O)c1ccc(OCc2ccc(C(F)(F)F)cc2)cc1,8%,52% (active),-2,94% (active),inactive,inactive,inactive,inactive
